Experimental findings from PubChem BioAssay are described below.

A number with no mark means an inactive call. No rule for the calls is given here.

The test system of this assay is Aerobactin synthetase IucA (Klebsiella pneumoniae). Kind of assay: inhibition of K. pneumoniae IucA enzyme – biochemical, Tocris library, absorbance (AID 1345561).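 Also: 100% = enzyme without compound and 0% = no enzyme.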 Particulars: purified IucA enzyme assay, absorbance (OD) read-out; active compounds read low;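 tested at 8 µM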.
As a reminder, the remaining activity is the signal under treatment as a percentage of the control signal. For the compound `Fc1ccc(C(OCCN2CCN(C/C=C/c3ccccc3)CC2)c2ccc(F)cc2)cc1`, the remaining activity is 116%.
For the compound `O=C1Nc2cc(Cl)c(Cl)cc2N2CCNCC12` (configuration not stated), the remaining activity is 125%.
For `O=C1/C(=C/c2ccccc2)C[C@@]2(O)C3Cc4ccc(O)c5c4[C@@]2(CCN3CC2CC2)[C@H]1O5`, the remaining activity is 97.5%.
For `CC(C)(C)NCC(O)COc1cccc2[nH]c(C#N)cc12` (configuration not stated), the remaining activity is 115%.
Turning to `Cc1o[nH]c(=O)c1C[C@H](N)C(=O)O`, the remaining activity is 106%.
For the compound `C[C@H](N)Cc1cnc[nH]1`, the remaining activity was 92.3%.
To `c1ccc(CC(c2ccccc2)N2CCCCC2)cc1` (configuration not stated) belongs 103%; to `CCCOc1ccc2[nH]cc(C3=CCNCC3)c2n1`, 119%.
To `CCCCCOc1c(OC)ccc2cc(C(=O)NCc3ccc4c(c3)OCO4)c(=O)[nH]c12` belongs 107%; to `CCN(CC)CCO[C@H]1CC[C@@]2(C)C(=CC[C@@H]3[C@@H]2CC[C@]2(C)C(=O)CC[C@@H]32)C1`, 113%; to `CC(C)CC(N)C1(c2ccc(Cl)cc2)CCC1` (configuration not stated), 120%.
Next, `O=C1CSC(c2ccccc2Cl)c2cc(Cl)ccc2N1` (configuration not stated): 115%; `CC(=O)N1CC[N+](C)(C)CC1`: 90.4%.
As to `O=C(O)CCC(CP(=O)(O)O)C(=O)O` (configuration not stated), the remaining activity is 113%.
Next, `COc1cc2c(cc1O)C(CCc1ccc(Cl)cc1)N(C)CC2` (configuration not stated): 109%.
Next, `N[C@]1(C(=O)O)CC[C@@H](C(=O)O)C1` (racemic): 103%; `c1ccc(C2CNCc3ccccc32)cc1` (configuration not stated): 117%.
